High-throughput results (PubChem BioAssay)
D3 ag = agonists of human D3 dopamine receptor | P35462 | max activation, % | AID 652048 | D3R DiscoveRx beta-arrestin cells, luminescence, 90 min | actives 0.58% (n = 410,000); in the data active = max activation above about 30%; also: 0% is about no effect
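Agonist-mode cell screen: cells plated at 1500/well and incubated overnight at 37 °C, then exposed to library compounds for 90 min at 37 °C. Detection reagent was added for 30–60 min at room temperature, and luminescence was read.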
D3 antag = blocks the human D3 dopamine receptor; P35462; D3R cells, DiscoveRx beta-arrestin luminescence, antagonist mode; active compounds read low; max response, negative = inhibition, %; actives 2.5% (n = 360,000); AID 652054; in the data active = max response below about -50%; also: % is scaled to controls: 0 for no effect and ±100 for the full control effect
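Cells plated overnight at 1500 cells/well, then exposed to library compounds with dopamine controls for 90 minutes at 37 degrees C. DiscoveRx reagent added for 30–60 minutes at room temperature; luminescence read, quantitative HTS format.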
D1 ag = activates the human D1 dopamine receptor; P21728; HEK293 T-REx D1 cells, calcium flux, agonist mode; activation, % at 2 µM; actives 1% (n = 360,000); AID 504660; in the data active = activation above about 30%; also: 0% is about no effect
Target sequence (P21728 whole entry, looked up): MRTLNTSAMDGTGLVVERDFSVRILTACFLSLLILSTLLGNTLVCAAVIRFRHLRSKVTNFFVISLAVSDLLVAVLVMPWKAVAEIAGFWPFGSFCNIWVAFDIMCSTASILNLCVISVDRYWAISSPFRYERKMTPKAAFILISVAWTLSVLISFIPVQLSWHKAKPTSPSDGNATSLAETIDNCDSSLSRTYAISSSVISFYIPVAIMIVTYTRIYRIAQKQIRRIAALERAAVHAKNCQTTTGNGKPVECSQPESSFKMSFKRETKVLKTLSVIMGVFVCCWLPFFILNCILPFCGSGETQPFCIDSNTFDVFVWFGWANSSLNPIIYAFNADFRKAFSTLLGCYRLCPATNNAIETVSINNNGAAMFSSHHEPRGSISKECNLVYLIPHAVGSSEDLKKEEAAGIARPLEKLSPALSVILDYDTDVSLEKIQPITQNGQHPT
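Inducible HEK293 T-REx D1 cells, force-coupled to calcium signalling, were plated at 4000 cells/well with tetracycline and held overnight at 30 C. After no-wash calcium dye loading, compound-evoked calcium rise over 180 s flagged agonists.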
D1 potentiator = human D1 dopamine receptor positive modulation | AID 504651 | potentiation, % at 10 µM | actives 0.036% (n = 360,000) | HEK293 TREx D1 cells, calcium flux, dopamine EC20 potentiation; in the data active = potentiation above about 30%; also: 0% is about no effect
D1 antag = human D1 dopamine receptor antagonism. P21728. HEK293 TREx D1 cells, calcium flux, dopamine EC80; active compounds read low. activity change, negative = inhibition, % at 10 µM. actives 3.2% (n = 360,000); in the data active = activity change below about -30%; also: % is scaled to controls: 0 for no effect and ±100 for the full control effect
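Kinetic fluorescence of a calcium dye serves as the read-out. D1-expressing Hek293 Trex cells, induced overnight at 30 C, are exposed to compound for 180 s before an EC80 dopamine addition, then read 180 s further.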
Numbers without * were called inactive; . = not tested or not shown; ! = not confirmed by another sample. This is a sample that favours compounds with a hit; in the whole collection about 6% have one here.

SMILES	D3 ag	D3 antag	D1 ag	D1 potentiator	D1 antag
O=c1[nH]c2ccc(S(=O)(=O)N3CCN(S(=O)(=O)c4ccc5c(c4)OCCO5)CC3)cc2[nH]c1=O	.	.	1	-2	-17
CCN(CC)CCCn1c(C)cc2c(c1=O)C(c1ccccc1)C(C#N)=C(N)O2 (configuration not stated)	-12	-20	0	-7	-23
Cn1c(C(=O)NCCN2CCCCCC2)cc2c(=O)n(C)c3ccccc3c21	-10	-2	3	-1	3
Cc1cc(NC(=O)COC(=O)CCCOc2ccc(Cl)cc2C)no1	3	0	3	-10	-30*
Cc1ncoc1C(=O)N1CCCC(C(=O)c2cccc3ccccc23)C1 (configuration not stated)	-3	-1	-1	-1	-1
CCN(CC)c1ccc(/C=C2/C(=O)c3ccc(C(=O)O)cc3C2=O)cc1	-11	-56*	261*	0	-6
Cc1ccc(/C=C/c2onc(C)c2S(=O)(=O)N2CCC(C(=O)Nc3ccc(OC(F)(F)F)cc3)CC2)cc1	-3	.	2	-4	-68*
N#Cc1ccccc1OCCCNC1CCCC1	-4	-80*	9	-4	11
O=C(CNC(=O)C1COc2ccccc2O1)N/N=C\c1ccc(Cl)cc1 (configuration not stated)	3	-2	-1	-9	-36*
Cc1ccc(-n2c(=O)c3cccnc3n2CC(=O)Nc2ccc(Br)cc2)cc1C	1	.	2	1	-6
O=C(NC1(C(F)(F)F)NC(=O)N(CCc2ccccc2)C1=O)c1ccccc1Cl (configuration not stated)	-6	.	6	-4	3
Cc1ccc(-n2ncc3c(N4CCCCCC4)ncnc32)cc1C	19	.	-5	0	4
CN1CCc2c(sc(NC(=O)CSc3ccccc3)c2-c2nc3ccccc3s2)C1	-24	.	400*	-2	-54*
C=C1CC[C@H](O)CC1=C/C=C1\CCC[C@]2(C)[C@@H]([C@H](C)CC[C@@H](O)C(C)(C)O)CC[C@@H]12	6	.	.	.	.
COc1ccc(NC(=O)c2nn(C)c3c2CS(=O)(=O)c2ccccc2-3)cc1Cl	-4	.	1	1	5
O=C(Cc1ccccc1)Nc1ccc(C(=O)Nc2ccc(O)cc2)cc1	0	14	33*	0	-12
COc1ccccc1CNC(=O)c1cc2cccc3c2n1CCS3	4	.	3	-1	-14
Cc1nn(S(=O)(=O)c2cccs2)c(C)c1Sc1ccc([N+](=O)[O-])cc1	3	9	0	5	-5
CCCOc1ccc(N2C(=O)CC(NCc3ccncc3)C2=O)cc1 (configuration not stated)	0	0	1	1	-59*
COc1ccc(O)c(C(=O)c2coc(=N)c(C(=O)Nc3ccc(SC(F)F)cc3)c2)c1	3	17	33*	-1	-11
CCCc1ccc(OCc2ccc(C(=O)Nc3ccccc3C(=O)OC)o2)cc1	5	.	17	-2	-12
Cc1ccc2nc(SCC(=O)c3c[nH]c4ccccc34)[nH]c2c1	-8	-2	8	-5	-20
Cc1cccc(NC(=O)Cn2c(O)c(N=NC(=O)c3ccccc3O)c3ccccc32)c1	-9	-71*	3	-5	-16
Cc1cc(C)c2ccc3c(C)c(C)nc3c2[nH]1	2	-12	5	-4	-47*
O=C(/C=C/c1c(Cl)cccc1Cl)n1cccn1	-8	-74*	7	-10	-14
SMILES	D3 ag	D3 antag	D1 ag	D1 potentiator	D1 antag
CCN1CCN(CCCNC(=O)Cn2nc(C)n3c(cc4c(OC)cccc43)c2=O)CC1	2	.	2	-2	12
COc1cc(/C=C/C(=O)N2CCCc3ccccc32)cc(OC)c1OC	6	23	-1	-2	-33*
COCC(=O)Nc1cc(Cl)ccc1C	-2	9	0	4	-7
Cc1ccc(/C=C2/CNC/C(=C/c3ccc(C)cc3)C2=O)cc1	-5	-51*	.	.	.
Cc1ccc(-n2cc(CNCCN3CCOC3=O)c(-c3cccc(C)c3)n2)cc1	-15	-17	4	-5	-5
Fc1ccc(N2CCN(C3=Nc4cccc5cccc3c45)CC2)cc1	-7	-20	3	-8	-44*
O=C(CCn1cnnn1)N1CCCC(Nc2ccc(F)cc2)C1 (configuration not stated)	0	6	11	-4	-35*
